# An excerpt weighted towards active compounds, which were near 2.3% of everything screened.
# ATXN2 expr inh: ATXN2 expression inhibition; HEK-293 ATXN2-luciferase reporter, luminescence, 24 h; Potency, µM (series often up to 57 µM), for inactives: top-dose activity change, negative = inhibition, most hits filed as inhibitors; 360,000 compounds, 0.72% hits; also: % is scaled to controls: 0 for no effect and ±100 for the full control effect; nearly all actives have a fitted effect of over 55% in size
#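 qHTS (up to 57 uM final) was run with 24 h compound exposure of reporter cells at 37 °C. Each well was multiplexed: SteadyGlo luminescence measured ATXN2-luciferase expression after a fluorogenic Gly-Phe-AFC viability readout (25 uM final).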
# HepG2 viability: kills HepG2 cells in TGF-b inhibitor counter-screen; HepG2 CAGA-GFP viability, ATP luminescence, 18 h; Potency, µM (top dose mostly 46.1 µM), for the others: at the top dose activity change, negative = cytotoxicity, actives largely listed as cytotoxic; 410,000 compounds, 0.76% hits
#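 HepG2 CAGA-GFP cells (1000/well, DMEM with 1% FBS) received compound, then TGF-beta at 500 pg/mL final, and were incubated 18 hours at 37 degrees C. Viability was read by CellTiter-Glo luminescence. Media-only wells were set as complete cell-killing and DMSO as no toxicity.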
# TGFb inhibitor: inhibitors of TGF-b signaling; HepG2 CAGA-GFP TGF-b/SMAD3 reporter, GFP fluorescence, 18 h; TGF-beta stimulated, 500 pg/mL final; Potency, µM (highest dose often 46.1 µM), inactives show at the highest dose activity, negative = inhibition, most hits filed as inhibitors; 410,000 compounds, 1.2% hits; AID 588855; also: % is scaled to controls: 0 for no effect and ±100 for the full control effect; nearly all actives have a fitted effect of over 65% in size
#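 HEPG2 CAGA-GFP reporter cells (1000/well, DMEM with 1% FBS) received compounds, then recombinant TGF-beta at 500 pg/mL final for 18 hours at 37 degrees C. Per-cell GFP summed per well was normalised to unstimulated and stimulated DMSO controls before curve fitting.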
# ATXN viability: viability counter-screen for ATXN expression inhibitors; S2 cells (HEK-293 line with an ATXN2-luciferase reporter) viability, CellTiter-Fluor protease fluorescence, 24 h; Potency, µM (top dose mostly 56.7 µM), usual class: cytotoxic; AID 651635; 400,000 compounds, 0.49% hits; also: nearly all actives have a fitted effect of over 40% in size
# Active calls of the source: *; i = inactive; ? = inconclusive; . = no result given. Calls follow the shape of the dose curve; as a rule, active = well fitted curve in the direction sought with a large enough effect; inconclusive = small, poorly fitted or top-dose-only effect, or another doubt; inactive = no such curve, though single readings can be large; an effect the other way counts as inactive or inconclusive. Potency is read from the fitted curve at half-maximal effect.
SMILES,ATXN2 expr inh,HepG2 viability,TGFb inhibitor,ATXN viability
O=c1c2c(nc3c(-c4cccc5ccccc45)c[nH]n13)CCC2,-16%,-50%,-6%,i
COc1ccc(C(=O)Nc2nc3ccccc3s2)c(OC)c1,0.79µM*,18µM*,12%,i
CC(C)Cc1ccc(C(C)C(=O)OCc2ccccn2)cc1 (stereo not drawn),2%,.,.,i
O=C(NCc1ccc(F)cc1Cl)c1ccc(CSCc2ccccc2Cl)o1,.,-32%,13µM*,.
CCCCc1ccc(N/C(N)=N/c2nc(C)cc(C)n2)cc1,?,16µM*,?,i
Cc1ccc(OCCCC(=O)Nc2nc3ccccc3[nH]2)cc1,-17%,-13%,12%,i
C=C1C=C(C(F)F)n2ncc(C(=O)NCc3ccc(OC)c(OC)c3)c2N1,.,10%,-4%,.
CCc1nc(N2CCN(C(=O)CCl)CC2)c2c3c(sc2n1)CC(C)CC3 (stereo not drawn),-21%,18µM*,?,.
CN(C)c1nc(CN2CCCCC2c2cccnc2)nc2ccccc12 (stereo not drawn),.,.,.,i
COc1ccc(OCC(O)CNC(C)c2ccccc2)cc1 (stereo not drawn),.,-30%,-7%,i
COc1ccc(C(C)=O)c(O)c1,15µM*,.,.,.
Cc1ccc(CNC(=O)CN(c2ccc(C)cc2)S(=O)(=O)c2c(C)n[nH]c2C)cc1,0%,1%,1%,i
FC(F)(F)c1cnc(-c2cc3c(c(OCC4CCCO4)c2)OCCN(Cc2cccn2-c2nccs2)C3)c(Cl)c1 (stereo not drawn),.,.,.,i
CC1=[N+](C)c2c(ccc3cccnc23)C1(C)C,3µM*,-11%,?,.
COc1ccc(Nc2c3c(nc4ccc(NC(=O)/C=C/c5cccc(OC)c5OC)cc24)CCCC3)cc1OC,.,-93%,3.5µM*,.
Nc1ccc(O)c2c1C(=O)c1ccccc1C2=O,-18%,-37%,-18%,20µM*
Cc1ccc(N2C(=O)C(CC(=O)Nc3ccc(F)cc3)N(CCC3=CCCCC3)C2=O)cc1 (stereo not drawn),?,-34%,13µM*,?
COc1ccc(O)c(/C=N/NC(=O)c2ccc(N3CCCC3=O)cc2)c1,25µM*,-28%,7%,i
COC(=O)[C@H](CC(C)C)NS(=O)(=O)NC(=O)OC(C)(C)C,.,4%,8%,.
Fc1ccc(-c2nnc3ccc(N4CCc5ccccc5C4)nn23)cc1,32µM*,1%,20%,.
Cc1cnc(C)c(-c2cccc3c2OC(CNC(=O)CN2C(=O)c4ccccc4C2=O)C3)n1 (stereo not drawn),.,.,.,i
O=[N+]([O-])c1ccc(/C=N/N=C/c2ccc([N+](=O)[O-])o2)o1,17µM*,-16%,?,?
Cc1ccc(CN2CCC(CNC(=O)c3cc4ccc5cccnc5c4[nH]3)CC2)cc1,.,13µM*,?,.
Cc1oc(-c2ccccc2NC(=O)C2CCCO2)nc1CNC(=O)c1cc(Cl)ccc1F (stereo not drawn),.,.,.,i
OCc1ccc2c(c1)c(-c1ccc3c(c1)OCCO3)c(-c1ccccc1)n2-c1ccccc1,?,-8%,20µM*,?
CC(NC(=O)c1cccnc1)c1nnc2n1CCN(Cc1ccc(F)cc1F)CC2 (stereo not drawn),.,.,.,i
C=C1C(=O)[C@]23C[C@H]1CCC2[C@@]1(C)C(C[C@@H]3O)[C@](C)(C(=O)O)C[C@H](O)[C@@H]1O (stereo partly drawn),3%,-2%,-4%,i
